In ChEMBL document CHEMBL1157539, “Thousands of chemical starting points for antimalarial lead identification” (Nature, 2010):

Key:
Format in all cases: functional
Plasmodium falciparum [1] = experiment: GSK_TCMDC: Inhibition of Plasmodium falciparum 3D7 in whole red blood cells, using parasite LDH activity as an index of growth. Test compounds present at 2uM
Plasmodium falciparum [2] = experiment: GSK_TCMDC: Inhibition of Plasmodium falciparum Dd2 in whole red blood cells, using parasite LDH activity as an index of growth. Test compounds present at 2uM
HepG2 = experiment: GSK_TCMDC: Percent inhibition of human HepG2 cell line. Test compounds present at 10uM.

| SMILES | Inhibition (Plasmodium falciparum [1]) [%] | Inhibition (Plasmodium falciparum [2]) [%] | Inhibition (HepG2) [%] |
| --- | --- | --- | --- |
| Clc1ccc(CNC2CCN(CC3CCCCC3)CC2)cc1.O=C(O)C(F)(F)F | 92 | 15 | 12 |
| CNC(=O)NC1CCN(Cc2c(-c3cccs3)nc3ccccc3c2C(=O)N[C@@H](C)C2CCCCC2)CC1 | 99 | 97 | 5 |
| N#Cc1ccccc1Sc1ccccc1C(=O)Nc1ccc2ccccc2n1 | 92 | 85 | 0 |
| COc1cc(C=Cc2ccc3ccccc3n2)cc(Br)c1OCC(=O)N(C)C | 99 | 87 | 28 |
| COC(=O)c1cccc(CNCc2cccc(-c3ccc(-c4nc5ccccc5[nH]4)cc3)c2)c1.O=C(O)C(F)(F)F | 99 | 51 | 0 |
| Cc1ccc(NC(=S)NC2CCN(CCCCCNC(=O)/C=C/c3ccc(Cl)c(Cl)c3)CC2)cc1Cl | 100 | 56 | 45 |
| CCCOc1ccccc1C(=O)Nc1nonc1-c1ccc(OCC)c(OCC)c1 | 99 | 89 | 46 |
| Cc1ccc(C(=O)NC2CC2)cc1-c1ccc2c(cnn2S(=O)(=O)c2ccc(F)cc2)c1 | 93 | 69 | 7 |
| NC1CCCN(Cc2cccc(-c3ccc(-c4nc5ccccc5[nH]4)cc3)c2)C1.O=C(O)C(F)(F)F (configuration not stated) | 100 | 73 | 25 |
| COc1ccc(C2CCC(NCCCCNC(=O)c3ccc(NC(=O)c4ccc(Cl)cc4)cc3)CC2)cc1 (configuration not stated) | 99 | 7 | 23 |
| COc1ccc2nccc([C@@H](O)CN3CCC(NCc4cc5ccccc5o4)CC3)c2c1.O=C(O)C(=O)O | 96 | 72 | 17 |
| COc1cccc2sc(Nc3nc(-c4ccccn4)cs3)nc12 | 94 | 76 | 41 |
| NCC1CCCN1Cc1ccc(-c2cccc(-c3nc4cc(C(F)(F)F)ccc4[nH]3)c2)cc1.O=C(O)C(F)(F)F (configuration not stated) | 99 | 97 | 24 |
| CN1CCN(CCCN(Cc2ccc(-c3ccc(CNCc4ccc5c(c4)OCO5)cc3)cc2)C(=O)CCC2CCCC2)CC1.O=C(O)C(F)(F)F | 99 | 85 | 55 |
| O=C(NCC1CCC(C(=O)NCCc2ccc(Cl)c(Cl)c2)CC1)c1ccc(O)c(-c2ccc(Cl)c(Cl)c2)c1 (configuration not stated) | 94 | 12 | 0 |
| O=C(/C=C/c1ccc(Cl)c(Cl)c1)NCCCCCN1CCCC(CCCNC(=O)Nc2ccc(C(F)(F)F)cc2)C1 (configuration not stated) | 100 | 48 | 58 |
| Cn1nc(-c2ccc(CNC3CCc4ccccc43)cc2)c2cnc(NCCN3CCCC3)nc21 (configuration not stated) | 99 | 17 | 21 |
| CC(Sc1nc2sccc2c(=O)n1C)C(=O)Nc1ccc2c(c1)OCO2 (configuration not stated) | 100 | 100 | 5 |
| CCN(CCCN1CCCCC1)c1cc(C)nc(Nc2ccc(C)c(F)c2)n1.O=C(O)C(F)(F)F | 100 | 92 | 20 |
| Br.Oc1cccc(CCNCCCCCCNCCc2ccc(Cl)cc2)c1 | 96 | 0 | 23 |
| O=[N+]([O-])c1ccc(Nc2nc(N/N=C/c3ccc(-c4ccc([N+](=O)[O-])cc4)o3)nc(Nc3ccccc3)n2)cc1 | 100 | 74 | 0 |
| CC(CCc1ccccc1)NCC(O)c1cccc([N+](=O)[O-])c1 (configuration not stated) | 97 | 98 | 0 |
| O=C(Nc1cccc(-c2csc(-c3nc4ccccc4[nH]3)c2)c1)c1ccoc1 | 96 | 67 | 36 |
| O=S(=O)(Nc1cccc(CCN2CCC(N3CCCCC3)CC2)c1)c1ccc(Oc2ccccc2)nc1 | 99 | 0 | 8 |
| Cc1nc2nc(N)nc(N)c2c(C)c1Cc1cccc(C(N)=O)c1.Cl | 91 | 0 | 59 |
| COc1ccc(OCCCN2CCCCC2)cc1S(=O)(=O)c1ccc(OCc2ccc(C(F)(F)F)cc2)cc1.Cl | 94 | 8 | 52 |
| Cc1ccc(C2(C)CN(CCCOc3cccc(-c4ccc(C(=O)NC(C)C)cc4)c3)CCO2)cc1 (configuration not stated) | 93 | 89 | 15 |
| Cc1cc(-c2cccc3c(C(=O)N4CCc5cc6nccc(N7CCN8CCC[C@H]8C7)c6cc54)cccc23)cc(C)n1.Cl | 97 | 76 | 13 |
| O=C(/C=C/c1ccc(Cl)c(Cl)c1)NCC[C@@H]1C[C@H]1CCN1CCC(c2c[nH]c3ccccc23)CC1 | 96 | 22 | 98 |
